Screens (PubChem)
Shown are actives, neighbours in structure and some others; about 2.8% of the full set was active somewhere.
PolyA inh – polyadenylation inhibitors in yeast reporter cells, primary screen, luminescence, S. cerevisiae; S. cerevisiae SKY197-pL101 polyadenylation reporter, beta-gal luminescence; efflux-impaired pdr1/pdr3 knockout yeast; score 100 = 6 SD above DMSO; hit rate 0.02% among 300,000; activity score, % at 12 µM;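 active means lowest replicate activity score at least 50, where 100 means six control SD above control mean; inconclusive means lowest score under 50 but half or more replicates reach 50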;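 further: yeast exposed to compound for 9 h at 30 °C; higher score means more reporter readthrough which indicates perturbed polyadenylation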
pCIP destab – p/CIP-EGFP fusion destabilizers, primary screen, fluorescence, F442A cells | Q05BA5 | 16 h | decrease of EGFP signal, % at 10 µM | hit rate 0.01% among 290,000;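 active means EGFP signal decrease of at least 30% at 10 µM or well 3 SD below plate mean, unless failing retest; inactive means the rest, including hits failing retest or dose response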
HIF activator – HIF pathway transcriptional activators, primary screen, cell-based, U2OS HRE-luciferase, luminescence; hit rate 0.32% among 300,000; U2OS HRE-luciferase reporter; normalized: DMSO 0%, desferrioxamine 100%; activation, % at 7.5 µM (by protocol);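 active means mean activation of at least 10% of the iron chelator positive control signal, with at least half of replicates also reaching 10%; inconclusive means mean and replicate majority disagree about reaching 10%; inactive means mean and most replicates under 10%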
AHR act – AHR activators, primary screen, cell-based, luminescence, luciferase reporter, human | Aryl hydrocarbon receptor (Homo sapiens), P35869 | AHR-responsive luciferase reporter cells | activation, % at 5 µM | hit rate 2.5% among 320,000 | AID 2796, 2010; in the data active means activation above about 47%;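 further: 0% = vehicle wells and 100% = reference agonist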
Platelet DG rel – inhibitors of platelet dense granule secretion, primary screen, cell-based, MLPCN, human platelets; human platelet-rich plasma, SFLLRN dense granule ATP release, luminescence; inhibition, %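 (compounds screened at 7.5 µM in platelet-rich plasma)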; hit rate 0.22% among 300,000; AID 1663, 2009;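 active means mean replicate score, as percent of positive control, at or above 50; inconclusive means mean below 50 but at least one replicate at or above 50; inactive means mean and every replicate below 50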
Active calls of the source: *; ? = inconclusive; nt = no result given.

SMILES	PolyA inh	pCIP destab	HIF activator	AHR act	Platelet DG rel
COC(=O)c1c(NC(=O)c2cccnc2)sc(C)c1C	-4.7	3.2	-0.3	71.2*	-1.1
O=C(COC(=O)Cc1ccc(S(=O)(=O)N2CCOCC2)s1)Nc1ccc2c(c1)OCO2	105.7*	-6.2	-13.1	-0.1	1.2
CN(C)c1cc(-c2ccc(C#N)cc2)oc(=O)c1Cl	5.7	2.5	0.1	-5.0	-4.4
O=C(Nc1cc([N+](=O)[O-])ccc1C(=O)Nc1cccnc1)c1ccccc1	15.3	-2.9	0.1	66.1*	-4.3
N#Cc1c(C(F)(F)F)cc(-c2ccco2)nc1SCc1ccccn1	1.5	-42.9	-0.4	60.1*	4.4
NC(=O)Nc1ccc(C(=O)OCC(=O)NC2CCCCC2)cc1	21.4	4.5	-0.5	-0.8	1.2
COCCC(=O)N1CCc2ccc(NC(=O)c3ccc(C(F)(F)F)cc3)cc2C1	-17.6	0.7	-0.5	72.4*	10.0
Oc1ccc(Br)cc1-c1cc(-c2ccc(Cl)cc2)n[nH]1	21.4	-13.9	1.0	49.4*	1.2
O=C(Nc1ccc(S(=O)(=O)NCc2ccccc2)cc1)Nc1ccc2c(c1)OCO2	2.6	-13.0	1.7	51.8*	11.3
CCOC(=O)Cc1nnc(NC(=O)CSc2nc3ccccc3[nH]2)s1	-6.8	-3.4	-0.9	1.7	11.8
O=C(NCc1nnc2c(C(F)(F)F)cc(Cl)cn12)c1cccnc1	1.7	13.3	0.3	14.4	2.4
CCN(CC)CCNc1cc(C)nc2c1C(=O)C(=O)C=C2N1CCCCC1	-0.1	7.9	42.3*	4.7	27.5
O=C(CN1CCCc2ccccc21)N/N=C/c1ccccc1O	-2.6	-9.6	2.7	47.4*	-1.4
COc1cccc(NC(=O)c2oc3ccccc3c2NC(C)=O)c1	-13.5	-9.6	1.1	29.2	6.2
N/C(=N\OC(=O)c1cccc(Cl)c1)c1ccccn1	-3.7	0.6	-1.3	70.3*	11.7
COC(=O)CC1COc2ccccc2N1C(=O)/C=C/c1ccccc1 (stereo unspecified)	-10.3	4.8	-1.1	2.6	-3.9
S=C(NCCN1CCOCC1)NC1CCCC1	3.6	8.0	-0.4	-1.5	-6.1
CCOc1ccc(C(=O)Nc2cc(C)ccn2)cc1	-11.7	10.5	-1.9	-16.0	75.9*
C/C(=N\Nc1cc(C)nc(-c2ccccc2O)n1)c1ccccc1O	-1.9	-13.4	-0.1	23.8	8.2
COc1ccc([N+](=O)[O-])cc1NC(=O)CSc1nccc(C)n1	-3.7	-5.4	-0.1	68.7*	1.9
CCCCCCc1nc(C(N)=O)c2[nH]c(=O)n(-c3ccccc3F)c2n1	-3.3	-11.1	0.2	-0.9	-15.4
Cc1ccc(NS(=O)(=O)c2cc(C(=O)Nc3cccnc3)ccc2C)cc1	3.5	-2.1	-0.3	nt	-1.7
CC(=O)c1cccc(S(=O)(=O)N2CCCC(c3nc4c(nnn4Cc4cccc(Cl)c4)c(=O)[nH]3)C2)c1 (stereo unspecified)	-11.0	2.4	-0.9	-0.5	5.4
Cc1ccc(NCC(=O)N/N=C/c2ccc(OC(=O)c3ccco3)cc2)cc1	6.6	-10.6	0.0	58.8*	-9.1
Cc1ccc2nc(NNC(=O)c3ccc4c(c3)OCCO4)sc2c1	-0.9	-2.5	0.4	47.6*	-43.9
SMILES	PolyA inh	pCIP destab	HIF activator	AHR act	Platelet DG rel
CC(=O)c1c(C)[nH]c(C(=O)NNC(=O)c2ccc(C)cc2)c1C	nt	nt	nt	-0.8	nt
COc1ccc(OCCOC(=O)c2cc(S(=O)(=O)N3CCOCC3)c(Cl)cc2Cl)cc1	21.4	nt	-0.2	2.3	2.9
CN(C)c1ccc(C2NC(=O)c3ccccc3N2)cc1 (stereo unspecified)	-9.0	-3.3	-33.6	9.1	-4.3
O=C(N/N=C(\CC(=O)c1cccs1)C(F)(F)F)c1ccncc1	-1.4	-26.3	0.6	3.4	14.8
Cc1cc(=O)n2nc(N3CCCC(C(=O)NCc4ccccc4)C3)sc2n1 (stereo unspecified)	8.7	-4.6	-0.3	0.9	69.2*
Oc1ccc(/C=C/c2ccc3ccccc3n2)cc1	-18.9	-2.5	-6.4	-1.9	90.2*
CCN(CC(=O)Nc1ccc(OC)cc1)C(=O)c1oc2c(Cl)cccc2c1C	5.9	nt	0.0	53.0*	3.8
CNC(=S)N(CCc1c(C)[nH]c2ccccc12)Cc1cccnc1	7.9	-13.5	1.5	4.2	-5.7
CC1Sc2n(c3ccccc3[n+]2C)N=C1c1ccccc1 (stereo unspecified)	1.7	-0.2	-0.1	73.8*	-1.1
CCOc1ccc(C2C=C(c3ccc(F)cc3)Nc3ncnn32)cc1 (stereo unspecified)	-17.9	-2.6	1.1	62.7*	-4.0
COc1cc(C2NC(=O)NC(C)=C2C(=O)OC(C)C)ccc1OC(=O)c1ccco1 (stereo unspecified)	-23.2	-5.4	-0.4	3.9	-5.4
O=C(CSc1nnnn1CCCO)Nc1ccc2c(c1)OCO2	7.2	16.6	0.0	54.8*	-2.6
CN(C)C(/C=C/Nc1cccc(Br)c1)=C(C#N)C#N	-5.9	4.7	-0.1	3.4	-0.5
CCCCn1nnnc1SCC(=O)Nc1ccc(N(C)C)cc1	-19.4	3.5	0.9	70.8*	8.2
Cc1cc2c(c(SCC(=O)NCCc3ccccc3)n1)C(=O)OC2	19.8	-1.5	0.4	4.0	-2.7
CSc1nc(-c2ccccc2)nc(N2CCOCC2)c1C(C)=O	-12.5	5.3	0.1	68.8*	2.2
Cc1cc2sc(NC(=O)c3ccco3)nc2cc1Cl	2.3	0.2	0.7	-3.0	8.1
Cc1ccc(-c2nc3ncccc3o2)cc1N	1.3	12.7	2.2	67.4*	1.6
CC1CC(=O)NN1C(=O)c1ccccc1 (stereo unspecified)	5.2	-0.9	-0.2	-1.5	7.7
CNC(=S)N1CCC(NC(=O)C(Cc2ccccc2)NC(C)=O)CC1 (stereo unspecified)	6.7	4.5	-0.5	-1.1	-0.9
CCCCn1c(O)c(/C=C2\C=NN=C2c2ccccc2)sc1=S	-16.6	4.0	0.0	66.4*	-1.3
CCOCC(=O)Nc1c(C(=O)Nc2ccc(OC)cc2OC)oc2ccccc12	-7.3	-6.5	0.9	66.6*	-0.6
O=C(NCc1cc2ccccc2[nH]1)c1ccccc1F	-11.2	1.6	-10.3	47.6*	1.2
COC(=O)C(Cc1ccccc1)NC(=O)CCNC(=O)c1ccco1 (stereo unspecified)	12.8	-17.3	-34.5	4.3	-3.4
Cc1ccc(NC(=O)C(C)N2C(=O)c3ccccc3C2=O)c(C)c1 (stereo unspecified)	9.9	-31.6	1.3	0.8	-1.3
SMILES	PolyA inh	pCIP destab	HIF activator	AHR act	Platelet DG rel
N#Cc1nc(-c2ccc(OCc3ccc(Cl)cc3)cc2)oc1NCCCn1ccnc1	2.6	-4.9	0.1	13.9	-0.9
COc1ccc(C(=O)Nc2ccc(Cl)cc2C(=O)N2CCCC(C)C2)cc1 (stereo unspecified)	13.9	-4.2	-0.2	0.0	2.7
CC1=C(C(=O)Nc2ccccc2)C(c2ccccc2[N+](=O)[O-])NC(=O)N1 (stereo unspecified)	-6.3	-13.7	0.8	27.3	-8.4
Cc1ccc(N2CCN(S(=O)(=O)c3ccc4oc(=O)ccc4c3)CC2)c(C)c1	23.4	-19.1	-1.3	-0.1	-9.2
Cn1cc(S(=O)(=O)N2CCOCC2)cc1C(=O)Nc1ccc(Cl)cc1	-5.1	5.7	0.0	5.8	99.1*
CCOC(=O)N1CCN(C(=O)c2nn(C)c3c2CSc2ccccc2-3)CC1	5.4	1.7	-0.1	2.9	2.1
